Unmarked numbers belong to inactive results. Results filed as inconclusive are left out. The source made the active and inactive calls. Unless noted, calls follow the shape of the dose curve; as a rule, active = well fitted curve in the direction sought with a large enough effect in the repeat runs; inconclusive = weak or mixed curves; inactive = no such curve, though single readings can be large; an effect the other way counts as inactive or inconclusive.

Test [1] in a line: qHTS assay to identify small molecule agonists of H2AX (AID 1224845; active = well fitted activation curve with a large enough effect in the signal ratio in the repeat runs, not every such curve was filed as active; the % refers to the signal ratio). In outline: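 Phospho-H2AX Ser139 measured by HTRF (ex 320 nm; em 665 and 620 nm) after 24 hr antibody incubation. Compounds, 15 concentrations, 0.76% DMSO, were applied to CHO-K1 cells for 3hr at 37C before lysis.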
A short description of test [2]: qHTS assay to identify small molecule agonists of the hypoxia (HIF-1) signaling pathway (AID 1224846; active = well fitted activation curve with a large enough effect in the signal ratio in the repeat runs, not every such curve was filed as active; the % refers to the signal ratio). The gist of the method:
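HRE-bla ME-180 beta-lactamase reporter cells in medium with 0.5% dialyzed FBS, pre-incubated 5 h then exposed to compounds 17 h at 37C, 5% CO2; reporter induction read with CCF4-AM FRET substrate.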

Test [3] can be described thus: qHTS assay to identify small molecule agonists of H2AX - cell viability counter screen (AID 1224847; calls by dose curve; also: nearly all actives have a fitted effect of over 30% in size; also: potency is read from the fitted curve at half-maximal effect). In outline:
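Read-out: CellTiter-Glo luminescence, 30 min RT. Cells: wild-type CHO-K1, 1000/well, 10% FBS, plated overnight at 37C. Treatment: 15 concentrations, 3 hr, 37C, 0.76% DMSO.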

Test [4] in a line: qHTS assay to identify small molecule antagonists of the estrogen related receptor (ERR) signaling pathway from Tox21 library (AID 1224848). Also: nearly all actives have a fitted effect of over 50% in size. Also: potency is read from the fitted curve at half-maximal effect. The gist of the method: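 Reading was by luminescence 30 min after ONE-Glo addition. Before that, ERR cells at 2,000 per well had rested 6 h at 37 C/5% CO2 and then received pin-tooled compounds in DMSO for 18 h at 37 C.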
Test [5] is described as follows: qHTS assay to identify small molecule agonists of the estrogen related receptor (ERR) signaling pathway from Tox21 library (AID 1224849; calls by dose curve; also: nearly all actives have a fitted effect of over 15% in size). The conditions noted are these: ERR reporter cell line, ONE-Glo luciferase, 18 h; at 92.4 µM (top of the series) unless noted. In outline: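 ERR reporter cells (NTP line) pre-incubated 6 hours at 37 C, then exposed to compounds for 18 hours at 37 C. ONE-Glo luciferase luminescence was read after 30 minutes at room temperature.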

A short description of test [6]: qHTS RealTime-Glo MT Cell Viability Assay in HepG2 cells - 24 hour (AID 1224867). Also: nearly all actives have a fitted effect of over 50% in size. In outline:
(§1)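 Tox21 10K library screened in qHTS format on HepG2 cells carrying RealTime-Glo reagents. Compounds were added after a 5 h preincubation, and the luminescent signal from continuous culture was measured repeatedly during 40 h treatment.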

Test [7] in a line: qHTS RealTime-Glo MT Cell Viability Assay in HEK293 cells - 32 hour (AID 1224868). Also: nearly all actives have a fitted effect of over 50% in size. Also: potency is read from the fitted curve at half-maximal effect. In outline: (§2)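 Luminescence generated by NanoLuc from substrate produced by living HEK293 cells served as the viability signal. Each value reflects the reading at its stated time point during continuous 40 h compound exposure at 37 C.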
Test [8] can be described thus: A CellTox Green Cytotoxicity Assay to monitor cytotoxicity in HEK293 cells - 0 hour (AID 1224869). Also: nearly all actives have a fitted effect of over 50% in size. The gist of the method: (§3)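 HEK293 cells, 600/well, were preincubated 5 hours and then exposed to compounds at 37 C for up to 40 hours. A cell-impermeant cyanine dye staining dead-cell DNA was read by fluorescence at 0, 8, 16, 24, 32 and 40 h time points.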
Test [9] in a line: qHTS RealTime-Glo MT Cell Viability Assay in HepG2 cells - 40 hour (AID 1224870). Also: nearly all actives have a fitted effect of over 50% in size. In outline: (§4)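 Real-time viability: cells seeded at 600 per well together with NanoLuc and cell-permeant prosubstrate, compounds added after 5 h incubation. Luminescence tracked at 0, 8, 16, 24, 32 and 40 h of exposure.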
Test [10] is described as follows: A CellTox Green Cytotoxicity Assay to monitor cytotoxicity in HEK293 cells - 40 hour (AID 1224871). Also: nearly all actives have a fitted effect of over 45% in size. Also: potency is read from the fitted curve at half-maximal effect. The gist of the method: as §3
The nature of test [11]: qHTS RealTime-Glo MT Cell Viability Assay in HEK293 cells - 16 hour (AID 1224872). In outline:
as §2

The nature of test [12]: qHTS RealTime-Glo MT Cell Viability Assay in HepG2 cells - 8 hour (AID 1224873). Also: nearly all actives have a fitted effect of over 55% in size. In outline: as §4
A short description of test [13]: qHTS RealTime-Glo MT Cell Viability Assay in HEK293 cells - 40 hour (AID 1224874). Also: nearly all actives have a fitted effect of over 50% in size. Also: potency is read from the fitted curve at half-maximal effect. The conditions noted are these: RealTime-Glo luminescence; max response: hits give low values. In outline:
(§5)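 600 cells/well were plated with the nonlytic NanoLuc/prosubstrate reagent, pre-incubated 5 h, then given 23 nL of compound in DMSO. Incubation at 37 C for 40 h, with luminescence from viable-cell-reduced substrate read repeatedly from 0 h.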

Test [14] is described as follows: A CellTox Green Cytotoxicity Assay to monitor cytotoxicity in HEK293 cells - 24 hour (AID 1224875). Also: nearly all actives have a fitted effect of over 45% in size. In outline:
as §3

Test [15] can be described thus: A CellTox Green Cytotoxicity Assay to monitor cytotoxicity in HepG2 cells - 16 hour (AID 1224876). Also: nearly all actives have a fitted effect of over 45% in size. The gist of the method:
(§6)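 HepG2 cells, 600/well, preincubated 5 h with CellTox Green dye, then exposed to Tox21 compounds in DMSO at 37 C for up to 40 h. Dead-cell DNA fluorescence read at the indicated time point.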

A short description of test [16]: qHTS RealTime-Glo MT Cell Viability Assay in HepG2 cells - 32 hour (AID 1224877). Also: nearly all actives have a fitted effect of over 55% in size. In outline:
as §1

A short description of test [17]: A CellTox Green Cytotoxicity Assay to monitor cytotoxicity in HepG2 cells - 24 hour (AID 1224878). Also: nearly all actives have a fitted effect of over 45% in size. In outline:
as §6

The nature of test [18]: A CellTox Green Cytotoxicity Assay to monitor cytotoxicity in HepG2 cells - 40 hour (AID 1224879). Also: nearly all actives have a fitted effect of over 40% in size. In outline:
as §6

A short description of test [19]: qHTS RealTime-Glo MT Cell Viability Assay in HEK293 cells - 0 hour (AID 1224880). In outline: as §5
The nature of test [20]: A CellTox Green Cytotoxicity Assay to monitor cytotoxicity in HEK293 cells - 32 hour (AID 1224881). Also: nearly all actives have a fitted effect of over 40% in size. The gist of the method:
as §3
% is scaled to controls: 0 for no effect and ±100 for the full control effect.

`Cc1ccc(N)cc1C`: the Potency result in test [1], in [3], in test [4], in test [6], in test [7] and in test [8] was “inactive” in each case. Further, the Potency result in [9], in test [10], in [11], in test [12], in test [14] and in [15] was “inactive” each time. Further, the Potency entry in test [16], in test [17], in test [18], in test [19] and in test [20] was “inactive” in each case. Further, in test [2], the compound was called inactive. In addition, the activity change, positive = activation in [5] is 19.9% (active). Besides, the max response in test [13] was 13.4%.

Regarding `[O-][Cl+]O`, the Potency result in test [1], in [3], in [4], in [6], in test [7] and in test [8] was “inactive” in each case. Moreover, the Potency entry in test [9], in [11], in test [12], in test [14], in [15] and in test [16] was “inactive” throughout. For the same compound, the Potency entry in test [17] and in test [18] was “inactive” in each case. In test [2], the compound was classed as inactive. Also, the activity change, positive = activation in test [5] was 8.47%. Besides, the max response in test [13] was 2.38%.

Regarding `CC(=O)[C@H]1CC[C@H]2[C@@H]3CC[C@H]4C[C@](C)(O)CC[C@]4(C)[C@H]3CC[C@]12C`, the Potency entry in test [1], in test [3], in test [4], in test [6], in test [7] and in test [8] was “inactive” in each case. The Potency entry in test [9], in test [10], in [11], in test [12], in [14] and in [15] was “inactive” each time. In addition, the Potency result in test [16], in [17], in [18], in test [19] and in [20] was “inactive” throughout. The call in [2] was inactive. For the same compound, in test [5], the activity change, positive = activation is 9.6% [at 42.5 µM]. In test [13], the max response was -9.18%.

Take `CO/C=C(/C(=O)OC)c1ccccc1COc1cccc(C(F)(F)F)n1`: the Potency entry in test [1], in test [6], in [8], in test [9], in test [14] and in [15] was “inactive” in each case. In addition, the Potency entry in test [16], in test [17], in test [18] and in test [19] was “inactive” throughout. Also, in test [2], the call was inactive. Also, the Potency in test [3] was 17.9 µM (active); in test [4], 0.485 µM (active); in test [7] it was 19.5 µM (active); in test [10], 3.89 µM (active); in [13] it was 6.16 µM (active). Further, the activity change, positive = activation in [5] is -45%.

For the compound `C=C(C#N)CCC#N`, the Potency entry in [1], in [3], in [4], in test [6], in test [7] and in [8] was “inactive” throughout. Moreover, the Potency result in [9], in test [10], in test [11], in [12], in test [14] and in test [15] was “inactive” in each case. In addition, the Potency result in test [16], in test [17], in test [18], in test [19] and in [20] was “inactive” in each case. In addition, the call in test [2] was inactive. Moreover, in test [5], the activity change, positive = activation is 0.822%. Besides, the max response in test [13] was 5.63%.

As for `Cc1ccccc1CCl`, the Potency entry in test [1], in [3], in test [4], in [6], in test [7] and in test [8] was “inactive” in each case. Further, the Potency result in test [9], in test [10], in test [11], in [12], in test [14] and in [15] was “inactive” in each case. For the same compound, the Potency entry in test [16], in [17], in [18] and in test [19] was “inactive” in each case. Besides, the outcome in [2] was inactive. Also, in [5], the activity change, positive = activation was 7.48%. For the same compound, the max response in test [13] is -6.69%.

(Values after PubChem BioAssay (Tox21).)
